# Measurements reported in the supplement of paper PMC9446081.
# ± gives the standard deviation of the averaged measurements.
# Legend:
# Assay in all cases: relative enzymatic activity vs untreated control (fraction); higher = less inhibition
# Settings in all cases: 100 µM; incubation time: 2 h at 37 C
# DNA gyrase = test system: DNA gyrase
# Protocol: (§1)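 In vitro enzymatic inhibition assays (ProFoldin kits) for 12 purified essential E. coli enzymes or complexes, each treated with 218 active antibacterial compounds at 100 µM for 2 h at 37°C. Read-outs were fluorescence or absorbance (phosphate detection, dye binding), converted to activity via standard curves and expressed relative to untreated DMSO controls.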
# DNA helicase = DNA helicase (UniProt P0ACB1)
# Protocol: as §1
# DNA ligase = DNA ligase (UniProt B1XA82)
# Protocol: as §1
# DNA polymerase = DNA polymerase (UniProt P10443)
# Protocol: as §1
# DNA primase = DNA primase (UniProt P0ABS7)
# Protocol: as §1
# GlmU = GlmU (UniProt A7ZTU1)
# Protocol: as §1
# Guanlyate kinase = Guanlyate kinase (UniProt Q0TBG1)
# Protocol: as §1
# MurA = MurA (UniProt Q3YX52)
# Protocol: as §1
# MurD = target: T1, MurD (UniProt P14900)
# T1 sequence (whole entry): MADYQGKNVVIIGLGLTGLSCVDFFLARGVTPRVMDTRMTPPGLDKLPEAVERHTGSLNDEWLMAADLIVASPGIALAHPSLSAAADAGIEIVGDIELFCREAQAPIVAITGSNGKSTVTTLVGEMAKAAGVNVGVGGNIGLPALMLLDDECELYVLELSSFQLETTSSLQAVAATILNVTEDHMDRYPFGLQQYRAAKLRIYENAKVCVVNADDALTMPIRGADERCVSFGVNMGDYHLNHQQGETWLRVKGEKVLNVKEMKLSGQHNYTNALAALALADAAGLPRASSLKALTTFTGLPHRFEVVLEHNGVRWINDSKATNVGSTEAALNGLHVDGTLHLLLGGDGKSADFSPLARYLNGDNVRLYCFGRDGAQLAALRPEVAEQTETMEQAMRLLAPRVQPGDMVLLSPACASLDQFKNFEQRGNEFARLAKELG
# Protocol: as §1
# MurF = target: T2, MurF (UniProt P11880)
# T2 sequence (whole entry): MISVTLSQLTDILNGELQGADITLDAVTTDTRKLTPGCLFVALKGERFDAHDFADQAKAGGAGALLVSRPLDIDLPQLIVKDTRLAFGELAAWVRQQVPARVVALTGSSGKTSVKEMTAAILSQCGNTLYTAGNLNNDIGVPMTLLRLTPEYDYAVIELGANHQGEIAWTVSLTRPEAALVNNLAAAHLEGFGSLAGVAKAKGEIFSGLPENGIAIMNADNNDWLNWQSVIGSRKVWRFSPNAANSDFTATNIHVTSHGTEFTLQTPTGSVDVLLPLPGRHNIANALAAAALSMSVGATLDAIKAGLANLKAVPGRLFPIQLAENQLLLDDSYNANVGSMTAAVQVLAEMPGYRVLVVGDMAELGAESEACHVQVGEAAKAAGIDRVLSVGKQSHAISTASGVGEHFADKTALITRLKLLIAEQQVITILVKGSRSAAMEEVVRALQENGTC
# Protocol: as §1
# RNA polymerase = test system: RNA polymerase
# Protocol: as §1
# Chain of MurA (Q3YX52 whole entry): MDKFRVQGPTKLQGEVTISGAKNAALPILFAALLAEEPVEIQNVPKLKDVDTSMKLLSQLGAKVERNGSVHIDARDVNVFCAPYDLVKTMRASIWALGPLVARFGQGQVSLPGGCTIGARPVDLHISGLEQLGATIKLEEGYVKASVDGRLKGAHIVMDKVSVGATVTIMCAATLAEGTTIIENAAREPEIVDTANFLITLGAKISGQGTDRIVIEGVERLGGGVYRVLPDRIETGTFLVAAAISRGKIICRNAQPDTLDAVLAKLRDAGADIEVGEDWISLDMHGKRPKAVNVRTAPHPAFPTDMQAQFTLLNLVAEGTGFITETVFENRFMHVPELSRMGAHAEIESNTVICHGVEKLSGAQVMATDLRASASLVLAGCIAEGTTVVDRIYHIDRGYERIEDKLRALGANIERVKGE
# Chain of GlmU (A7ZTU1 whole entry, looked up): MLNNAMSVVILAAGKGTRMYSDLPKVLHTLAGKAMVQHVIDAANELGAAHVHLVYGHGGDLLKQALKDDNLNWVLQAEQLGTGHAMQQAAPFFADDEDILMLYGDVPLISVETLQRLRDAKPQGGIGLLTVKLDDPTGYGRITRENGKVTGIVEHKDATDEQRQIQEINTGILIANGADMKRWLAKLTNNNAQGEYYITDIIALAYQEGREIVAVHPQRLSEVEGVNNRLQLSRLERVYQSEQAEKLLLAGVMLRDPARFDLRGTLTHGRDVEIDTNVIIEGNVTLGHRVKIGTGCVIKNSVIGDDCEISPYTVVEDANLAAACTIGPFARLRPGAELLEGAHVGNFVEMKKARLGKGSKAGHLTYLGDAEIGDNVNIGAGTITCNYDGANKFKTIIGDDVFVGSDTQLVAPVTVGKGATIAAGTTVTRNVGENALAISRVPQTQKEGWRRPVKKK
# Chain of DNA ligase (B1XA82 whole entry): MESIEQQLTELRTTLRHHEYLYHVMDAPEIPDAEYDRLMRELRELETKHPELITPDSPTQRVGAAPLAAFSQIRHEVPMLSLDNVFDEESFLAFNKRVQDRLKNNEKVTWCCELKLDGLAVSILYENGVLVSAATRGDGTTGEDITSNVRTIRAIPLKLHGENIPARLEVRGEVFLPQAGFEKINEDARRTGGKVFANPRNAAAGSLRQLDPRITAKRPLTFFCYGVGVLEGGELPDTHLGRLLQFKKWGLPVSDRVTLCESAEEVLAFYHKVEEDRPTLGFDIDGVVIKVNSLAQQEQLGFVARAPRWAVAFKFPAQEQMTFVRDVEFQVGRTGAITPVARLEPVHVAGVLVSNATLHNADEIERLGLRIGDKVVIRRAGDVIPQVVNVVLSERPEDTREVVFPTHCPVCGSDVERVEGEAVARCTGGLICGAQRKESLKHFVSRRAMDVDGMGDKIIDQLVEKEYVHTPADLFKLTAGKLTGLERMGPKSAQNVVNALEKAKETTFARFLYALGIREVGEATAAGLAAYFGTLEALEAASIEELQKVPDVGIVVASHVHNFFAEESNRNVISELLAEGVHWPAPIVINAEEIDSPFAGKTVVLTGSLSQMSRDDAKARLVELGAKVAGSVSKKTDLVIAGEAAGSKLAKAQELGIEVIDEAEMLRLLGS
# Chain of DNA primase (P0ABS7 whole entry): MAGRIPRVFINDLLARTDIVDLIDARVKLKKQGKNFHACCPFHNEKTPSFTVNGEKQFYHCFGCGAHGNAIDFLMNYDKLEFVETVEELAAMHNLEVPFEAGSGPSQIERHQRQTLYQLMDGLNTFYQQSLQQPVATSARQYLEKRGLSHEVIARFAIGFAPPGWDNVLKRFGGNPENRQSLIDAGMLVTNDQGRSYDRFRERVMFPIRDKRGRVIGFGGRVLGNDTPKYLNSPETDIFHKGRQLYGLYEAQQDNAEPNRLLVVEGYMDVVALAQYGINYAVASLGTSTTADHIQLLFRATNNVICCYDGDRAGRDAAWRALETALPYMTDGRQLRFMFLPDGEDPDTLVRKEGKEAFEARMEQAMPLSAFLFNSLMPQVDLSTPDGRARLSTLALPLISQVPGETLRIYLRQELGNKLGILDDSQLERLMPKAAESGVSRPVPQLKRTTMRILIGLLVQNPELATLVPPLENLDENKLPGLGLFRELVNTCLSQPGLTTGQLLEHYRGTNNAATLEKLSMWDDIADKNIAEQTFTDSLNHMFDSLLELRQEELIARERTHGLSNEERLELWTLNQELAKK
# Chain of Guanlyate kinase (Q0TBG1 whole entry): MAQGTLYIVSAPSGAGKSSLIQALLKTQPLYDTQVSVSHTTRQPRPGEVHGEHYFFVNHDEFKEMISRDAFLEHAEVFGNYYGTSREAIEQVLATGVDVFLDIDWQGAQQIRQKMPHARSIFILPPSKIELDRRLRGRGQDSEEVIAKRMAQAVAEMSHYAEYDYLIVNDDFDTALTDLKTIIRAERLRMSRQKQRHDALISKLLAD
# Chain of DNA polymerase (P10443 whole entry): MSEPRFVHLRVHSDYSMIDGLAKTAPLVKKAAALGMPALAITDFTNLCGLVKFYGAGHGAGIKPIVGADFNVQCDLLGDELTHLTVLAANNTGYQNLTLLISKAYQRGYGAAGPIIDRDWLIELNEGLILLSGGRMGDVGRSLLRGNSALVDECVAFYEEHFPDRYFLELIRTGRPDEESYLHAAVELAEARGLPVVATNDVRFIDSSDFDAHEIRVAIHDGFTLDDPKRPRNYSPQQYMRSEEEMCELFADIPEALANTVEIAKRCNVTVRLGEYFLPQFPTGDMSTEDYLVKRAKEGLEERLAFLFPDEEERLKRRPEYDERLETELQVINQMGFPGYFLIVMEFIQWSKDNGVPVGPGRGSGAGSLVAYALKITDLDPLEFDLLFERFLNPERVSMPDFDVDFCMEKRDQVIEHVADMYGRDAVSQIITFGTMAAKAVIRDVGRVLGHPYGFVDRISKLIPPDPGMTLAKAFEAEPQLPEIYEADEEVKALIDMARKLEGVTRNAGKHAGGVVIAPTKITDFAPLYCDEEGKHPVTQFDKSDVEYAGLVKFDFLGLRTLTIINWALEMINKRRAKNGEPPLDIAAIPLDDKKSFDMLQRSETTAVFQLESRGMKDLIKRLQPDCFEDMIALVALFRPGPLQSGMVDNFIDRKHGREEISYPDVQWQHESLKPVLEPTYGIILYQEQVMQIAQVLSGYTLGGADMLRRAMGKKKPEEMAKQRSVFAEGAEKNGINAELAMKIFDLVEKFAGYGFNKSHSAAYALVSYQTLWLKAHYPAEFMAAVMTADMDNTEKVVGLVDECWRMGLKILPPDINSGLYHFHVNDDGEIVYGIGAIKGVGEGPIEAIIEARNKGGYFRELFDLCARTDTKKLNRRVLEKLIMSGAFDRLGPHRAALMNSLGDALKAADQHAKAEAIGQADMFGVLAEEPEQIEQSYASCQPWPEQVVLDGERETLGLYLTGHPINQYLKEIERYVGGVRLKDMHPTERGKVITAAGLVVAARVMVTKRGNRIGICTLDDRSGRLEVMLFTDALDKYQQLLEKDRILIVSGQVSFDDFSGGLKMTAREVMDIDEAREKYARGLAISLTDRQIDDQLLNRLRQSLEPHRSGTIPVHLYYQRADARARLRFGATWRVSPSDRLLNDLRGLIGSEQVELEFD
# Chain of DNA helicase (P0ACB1 whole entry): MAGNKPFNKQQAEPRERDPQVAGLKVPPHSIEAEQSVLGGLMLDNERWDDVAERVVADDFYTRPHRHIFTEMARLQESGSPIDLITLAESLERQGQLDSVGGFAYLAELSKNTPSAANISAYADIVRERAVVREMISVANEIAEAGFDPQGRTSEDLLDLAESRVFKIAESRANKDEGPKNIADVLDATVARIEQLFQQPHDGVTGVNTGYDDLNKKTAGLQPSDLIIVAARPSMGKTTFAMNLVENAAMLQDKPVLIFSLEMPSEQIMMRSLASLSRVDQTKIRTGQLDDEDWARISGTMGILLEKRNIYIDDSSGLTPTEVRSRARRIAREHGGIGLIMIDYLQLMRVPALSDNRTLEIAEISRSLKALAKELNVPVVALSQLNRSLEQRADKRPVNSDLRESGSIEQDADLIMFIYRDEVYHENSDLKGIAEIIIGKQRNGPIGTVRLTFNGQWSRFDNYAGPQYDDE
Structure (SMILES),relative enzymatic activity (DNA gyrase),relative enzymatic activity (DNA helicase),relative enzymatic activity (DNA ligase),relative enzymatic activity (DNA polymerase),relative enzymatic activity (DNA primase),relative enzymatic activity (GlmU),relative enzymatic activity (Guanlyate kinase),relative enzymatic activity (MurA),relative enzymatic activity (MurD),relative enzymatic activity (MurF),relative enzymatic activity (RNA polymerase)
CO[C@@]12[C@@H]3N[C@@H]3CN1C1=C(C(=O)C(N)=C(C)C1=O)[C@@H]2COC(N)=O,1.25 ± 0.4,0.689 ± 0.37,0.844 ± 0.031,1.17 ± 0.19,0.837 ± 0.014,0.979 ± 0.0078,0.861 ± 0.01,0.431 ± 0.072,0.615 ± 0.42,0.942 ± 0.24,0.82 ± 0.035
NCCCC[C@H](NC(=O)[C@@H](NC(=O)[C@H](Cc1c[nH]c2ccccc12)NC(=O)[C@H](CCCCN)NC(=O)[C@H](CCCCN)NC(=O)[C@H](Cc1c[nH]c2ccccc12)NC(=O)[C@H](Cc1c[nH]c2ccccc12)NC(=O)[C@H](CCCCN)NC(=O)[C@@H](N)CCCCN)C(c1ccccc1)c1ccccc1)C(N)=O,0.0308 ± 0.044,0.0869 ± 0.0012,1.12 ± 0.43,0.0842 ± 0.0071,0.299 ± 0.053,0.879 ± 0.061,0.355 ± 0.02,0.477 ± 0.43,0.568 ± 0.41,0.833 ± 0.18,0.0964 ± 0.032
Cc1cc(O)c(C(=O)NC(C(=O)NC2C(=O)N3C(C(=O)O)=C(CSc4nnnn4C)CSC23)c2ccc(O)cc2)cn1 (stereo not drawn),0.926 ± 0.39,0.805 ± 0.39,1.22 ± 0.41,1.34 ± 0.42,0.891 ± 0.028,0.962 ± 0.018,0.925 ± 0.044,0.346 ± 0.0056,0.601 ± 0.41,0.945 ± 0.24,0.862 ± 0.071
CN(C)C1C(O)=C(C(N)=O)C(=O)C2(O)C(O)=C3C(=O)c4c(O)ccc(Cl)c4C(O)C3CC12.Cl (stereo not drawn),0.59 ± 0.38,0.359 ± 0.13,1.03 ± 0.047,1.16 ± 0.26,0.64 ± 0.12,1.005 ± 0.0054,0.874 ± 0.1,0.133 ± 0.045,0.593 ± 0.41,0.937 ± 0.17,0.804 ± 0.072
Cl.O=C(O)c1cn(-c2ccc(F)cc2)c2cc(N3CCNCC3)c(F)cc2c1=O,0.0194 ± 0.027,0.484 ± 0.099,1.18 ± 0.41,1.19 ± 0.31,0.688 ± 0.12,0.955 ± 0.031,0.73 ± 0.11,0.698 ± 0.044,0.595 ± 0.41,0.919 ± 0.24,0.228 ± 0.089
CCCCCCCCCCCCC[N+](C)(C)Cc1ccccc1,0.675 ± 0.95,0.0123 ± 0.0012,0.955 ± 0.043,1.04 ± 0.27,0.787 ± 0.099,0.0868 ± 0.0048,0.396 ± 0.0083,0.0305 ± 0.016,0.0614 ± 0.011,0.177 ± 0.064,0.919 ± 0.13
Cl.NC1CCN(c2c(F)cc3c(=O)c(C(=O)O)cn(C4CC4)c3c2Cl)C1 (stereo not drawn),0.213 ± 0.3,0.622 ± 0.2,0.994 ± 0.13,1.08 ± 0.17,0.872 ± 0.014,0.974 ± 0.019,0.92 ± 0.21,0.73669 ± 0.0002,0.606 ± 0.42,0.977 ± 0.24,0.809 ± 0.07
CN[C@@H]1[C@H](O)[C@H](NC)[C@H]2O[C@@]3(O)C(=O)C[C@@H](C)O[C@H]3O[C@@H]2[C@H]1O,0.826 ± 0.36,0.508 ± 0.2,1.12 ± 0.086,1.09 ± 0.072,0.8044 ± 0.0019,1 ± 0.033,1.06 ± 0.05,0.601 ± 0.16,0.624 ± 0.44,1.16 ± 0.02,0.91 ± 0.14
Cn1cc(-c2[nH]c3cc(NC(=O)[C@H](N)C4CCCCC4)cc4c3c2C=NNC4=O)cn1,0.0124 ± 0.018,0.0463 ± 0.061,0.703 ± 0.085,0.083 ± 0.099,≤ 0,0.899 ± 0.013,0.0166 ± 0.0039,0.348 ± 0.12,0.599 ± 0.43,1.13 ± 0.017,0.191 ± 0.029
CON=C(C(=O)NC1C(=O)N2C(C(=O)[O-])=C(COC(N)=O)CSC12)c1ccco1.[Na+] (stereo not drawn),1.06 ± 0.11,0.47 ± 0.024,1.36 ± 0.18,1.12 ± 0.2,0.69 ± 0.18,1.12 ± 0.054,0.9 ± 0.019,0.117 ± 0.034,0.72 ± 0.49,1.02 ± 0.23,0.866 ± 0.088
COC(=O)N/N=C/c1c[n+]([O-])c2ccccc2[n+]1[O-],0.905 ± 0.076,0.651 ± 0.26,0.933 ± 0.14,1.16 ± 0.23,0.803 ± 0.018,1.012 ± 0.0043,0.591 ± 0.026,0.719 ± 0.12,0.604 ± 0.4,0.913 ± 0.27,0.789 ± 0.081
CC1C(NC(=O)C(=NOC(C)(C)C(=O)O)c2csc(N)n2)C(=O)N1S(=O)(=O)O (stereo not drawn),0.879 ± 0.42,0.582 ± 0.14,1.36 ± 0.2,0.711 ± 0.38,0.832 ± 0.01,0.903 ± 0.016,0.908 ± 0.068,0.798 ± 0.071,0.589 ± 0.39,0.948 ± 0.24,0.844 ± 0.071
CN1CCN(c2cc3c(cc2F)c(=O)c(C(=O)O)cn3-c2ccc(F)cc2)CC1.Cl,0.0325 ± 0.046,0.445 ± 0.075,1.46 ± 0.11,1.3 ± 0.33,0.681 ± 0.17,0.957 ± 0.011,0.9286 ± 0.0092,0.593 ± 0.055,0.566 ± 0.37,0.959 ± 0.17,0.929 ± 0.056
